Reference: the supplement of paper PMC7695840
Counter-ions that a name gives are not always drawn.

Legend:
[1] = tested on: Staphylococcus aureus MW2 delta-mecA (mecA-); experiment: normalized GFP fluorescence (growth of mecA- strain) (fraction of control range); higher = more growth of mecA- strain; details: compound concentration: 150 uM; cefoxitin: subinhibitory; fluorescent label: GFP
In short: (§1)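 Pre-induced S. aureus MW2 cells carrying the gene (DsRed) and deletion cells lacking it (GFP) were combined 1:1 in LB containing a subinhibitory antibiotic dose set each day, then dispensed at 5 µL/well onto 150 μM compound (1.5% DMSO) in 1536-well plates as a single replicate. After 20 h at 37 °C and 90% humidity without shaking, DsRed (540/590) and GFP (485/520) were read. Each channel was scaled per plate between the medians of the single-strain controls, and plates with high untreated ratios and rows with DsRed/GFP >10 were excluded.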

[2] = tested on: Staphylococcus aureus MW2 (mecA+); experiment: normalized DsRed fluorescence (growth of mecA+ strain) (fraction of control range); higher = more growth of mecA+ strain; details: compound concentration: 150 uM; cefoxitin: subinhibitory; fluorescent label: DsRed
In short: as §1

SMILES	normalized GFP fluorescence [1]	normalized DsRed fluorescence [2]
O=C(NCCO[N+](=O)[O-])c1cccnc1 [Nicorandil (Ikorel)]	0.624	0.986
C[N+](C)(C)CC(=O)O	0.229	0.899
C[C@H]1[C@H](NC(=O)/C(=N\OC(C)(C)C(=O)O)c2csc(N)n2)C(=O)N1S(=O)(=O)O [Aztreonam (Azactam, Cayston)]	0.136	1.17
CC1=C(/C=C/C(C)=C/C=C/C(C)=C/C(=O)O)C(C)(C)CCC1	-0.00103	0.642
CN(CCOc1ccc(NS(C)(=O)=O)cc1)CCc1ccc(NS(C)(=O)=O)cc1 [Dofetilide (Tikosyn)]	0.244	1.28
Nc1ncnc2c1ncn2[C@@H]1O[C@H](COP(=O)(O)O)[C@@H](O)[C@H]1O	0.4	0.484
C[C@H]1C[C@H]2[C@@H]3CCC4=CC(=O)C=C[C@]4(C)[C@@]3(F)[C@@H](O)C[C@]2(C)[C@@]1(O)C(=O)CO [Betamethasone (Celestone)]	0.0397	1.3
O=C(O)c1cccc(-c2noc(-c3ccccc3F)n2)c1 [PTC124 (Ataluren)]	0.0948	0.473
CC[C@]12C=CCN3CC[C@@]4(c5cc([C@@]6(C(=O)OC)C[C@@H]7C[C@@H](C(C)(F)F)CN(Cc8c6[nH]c6ccccc86)C7)c(OC)cc5N(C)[C@H]4[C@@](O)(C(=O)OC)[C@@H]1OC(C)=O)[C@@H]32 [Vinflunine Tartrate]	0.315	0.556
O=C(Nc1c(Cl)cncc1Cl)c1ccc(OC(F)F)c(OCC2CC2)c1 [Roflumilast (Daxas)]	0.368	0.773
CC1(C)[C@@H](OC(=O)CCC(=O)O)CC[C@]2(C)[C@H]3C(=O)C=C4[C@@H]5C[C@@](C)(C(=O)O)CC[C@]5(C)CC[C@@]4(C)[C@]3(C)CC[C@@H]12	0.146	0.249
CN[C@@H]1[C@H](O[C@H]2[C@H](O[C@H]3[C@H](O)[C@@H](O)[C@H](N=C(N)N)[C@@H](O)[C@@H]3N=C(N)N)O[C@@H](C)[C@]2(O)C=O)O[C@@H](CO)[C@H](O)[C@H]1O	0.752	0.69
CC(=O)CC(c1ccc([N+](=O)[O-])cc1)c1c(O)c2ccccc2oc1=O (centres undefined)	0.279	0.29
CC1=CC(=O)c2ccccc2C1=O	0.0466	0.307
CC(C)(C)NCC(O)c1ccc(O)c(CO)c1 (centres undefined) [Salbutamol sulfate (Albuterol)]	0.318	0.695
CCOC(=O)n1ccn(C)c1=S [Carbimazole]	0.708	0.813
C#C[C@]1(OC(C)=O)CC[C@H]2[C@@H]3CCC4=C[C@@H](OC(C)=O)CC[C@@H]4[C@H]3CC[C@@]21C	0.192	0.568
O=C1CN(/N=C/c2ccc(-c3ccc([N+](=O)[O-])cc3)o2)C(=O)N1	0.519	0.706
NS(=O)(=O)c1cc2c(cc1C(F)(F)F)NCNS2(=O)=O	0.22	0.753
NC12CC3CC(CC(C3)C1)C2	0.453	0.794
CS(=O)(=O)c1ccc(C2=C(c3ccccc3)C(=O)OC2)cc1	0.195	0.89
COc1cc(Nc2ncc(F)c(Nc3ccc4c(n3)N(COP(=O)(O)O)C(=O)C(C)(C)O4)n2)cc(OC)c1OC [R788 (Fostamatinib)]	0.503	0.475
Cc1ccccc1OCC(O)CO (centres undefined)	0.392	0.853

SMILES	normalized GFP fluorescence [1]	normalized DsRed fluorescence [2]
CCN1CCC[C@H]1CNC(=O)c1cc(S(N)(=O)=O)ccc1OC [Levosulpiride (Levogastrol)]	0.447	0.695
C=C[C@H]1CN2CC[C@H]1C[C@@H]2[C@@H](O)c1ccnc2ccc(OC)cc12	0.452	0.631
NC[C@H]1O[C@H](O[C@H]2[C@H](O[C@@H]3O[C@H](CO)[C@@H](O)[C@H]3O)[C@@H](O)[C@H](N)C[C@@H]2N)[C@H](N)[C@@H](O)[C@@H]1O	0.457	0.685
CCOC(=O)[C@H](CCc1ccccc1)N[C@@H](C)C(=O)N1Cc2cc(OC)c(OC)cc2C[C@H]1C(=O)O [Moexipril HCl]	0.373	0.48
CC(O)(CC(=O)O)CC(=O)O	0.226	0.945
CC(C)(O)c1ccccc1CC[C@@H](SCC1(CC(=O)O)CC1)c1cccc(/C=C/c2ccc3ccc(Cl)cc3n2)c1	-0.0136	0.632
COc1ccc(CN(CCN(C)C)c2ncccn2)cc1	0.471	0.813
Nc1nnc(-c2cccc(Cl)c2Cl)c(N)n1 [Lamotrigine]	-0.0077	1.04
CC(C)[C@H]1CC[C@H](C(=O)N[C@H](Cc2ccccc2)C(=O)O)CC1	3.92e-05	0.513
CC1=NN(c2ccc(C)c(C)c2)C(=O)/C1=N\Nc1cccc(-c2cccc(C(=O)O)c2)c1O	-0.0259	0.021
CC#C[C@]1(O)CC[C@H]2[C@@H]3CCC4=CC(=O)CCC4=C3[C@@H](c3ccc(N(C)C)cc3)C[C@@]21C	0.622	0.695
COc1ccc2c(c1OC)C(=O)O[C@@H]2[C@H]1c2c(cc3c(c2OC)OCO3)CCN1C	0.473	0.698
CC(=O)Oc1cccc(O)c1	0.353	0.584
O.O.O.O.O=C([O-])CC(O)(CC(=O)[O-])C(=O)[O-].[Li+].[Li+].[Li+]	0.18	1.09
C[C@@H]1NC(=O)[C@@H](N)CNC(=O)[C@H](C2CCNC(=N)N2)NC(=O)/C(=C/NC(N)=O)NC(=O)[C@H](CNC(=O)CC(N)CCCN)NC1=O.N=C1NCCC([C@@H]2NC(=O)/C(=C/NC(N)=O)NC(=O)[C@H](CNC(=O)CC(N)CCCN)NC(=O)[C@H](CO)NC(=O)[C@@H](N)CNC2=O)N1 (some centres undefined)	0.494	0.758
CCCNCC(O)COc1ccccc1C(=O)CCc1ccccc1 (centres undefined)	0.19	1.05
Nc1ccc(S(=O)(=O)Nc2ccccn2)cc1	0.364	0.542
CCN1CCCC1CNC(=O)c1cc(S(N)(=O)=O)ccc1OC (centres undefined)	0.362	0.764
COc1ccc2c(c1)c(CC(=O)O)c(C)n2C(=O)c1ccc(Cl)cc1	-0.013	0.261
CN1CCCN=C1COC(=O)C(O)(c1ccccc1)C1CCCCC1 (centres undefined)	0.399	0.63
CCC(CC)[C@H](NC(C)=O)[C@@H]1[C@H](O)[C@@H](C(=O)O)C[C@H]1NC(=N)N [Peramivir Trihydrate]	0.634	0.659
CCN[C@@H]1C[C@H](N)[C@@H](O[C@H]2OC(CN)=CC[C@H]2N)[C@H](O)[C@H]1O[C@H]1OC[C@](C)(O)[C@H](NC)[C@H]1O	0.695	0.952
O=C(c1ccc(OCCN2CCCCC2)cc1)c1c(-c2ccc(O)cc2)sc2cc(O)ccc12	-0.00866	0.747

SMILES	normalized GFP fluorescence [1]	normalized DsRed fluorescence [2]
Cc1[nH]c(=O)c(C#N)cc1-c1ccncc1	0.476	0.797
CC[C@H](C)C(=O)O[C@H]1C[C@@H](C)C=C2C=C[C@H](C)[C@H](CC[C@@H]3C[C@@H](O)CC(=O)O3)[C@H]21	0.345	0.697
O=C(O)c1cc(/N=N/c2ccc(S(=O)(=O)Nc3ccccn3)cc2)ccc1O [Sulfasalazine (Azulfidine)]	0.311	0.584
Cc1cnc(C(=O)NCCc2ccc(S(=O)(=O)NC(=O)NC3CCCCC3)cc2)cn1	0.553	0.734
CC(=O)OCC(=O)[C@@]1(OC(C)=O)[C@@H](C)C[C@H]2[C@@H]3C[C@H](F)C4=CC(=O)C=C[C@]4(C)[C@@]3(F)[C@@H](O)C[C@@]21C	0.256	1.11
Cc1nc2n(c(=O)c1CCN1CCC(c3noc4cc(F)ccc34)CC1)CCCC2	0.481	0.492
CC(=O)O[C@@]12CO[C@@H]1C[C@H](O)[C@@]1(C)C(=O)[C@H](O)C3=C(C)[C@@H](OC(=O)[C@H](O)[C@@H](NC(=O)OC(C)(C)C)c4ccccc4)C[C@@](O)([C@@H](OC(=O)c4ccccc4)[C@H]21)C3(C)C [Docetaxel (Taxotere)]	0.11	0.768
O=S(=O)(O)CCS	0.0478	0.565
CC(C)[N+]1(C)[C@@H]2CC[C@H]1C[C@@H](OC(=O)C(CO)c1ccccc1)C2 (some centres undefined)	0.206	0.856
O=C(O)P(=O)(O)O	0.285	0.7
CCCCC(CC)COC(=O)C=Cc1ccc(OC)cc1 (centres undefined)	0.289	0.473
CCN1CCCC1CNC(=O)c1cc(S(=O)(=O)CC)c(N)cc1OC (centres undefined) [Amisulpride]	0.514	0.816
CCOC(=O)[C@H](CCc1ccccc1)N[C@H]1CCCN2CCC[C@@H](C(=O)O)N2C1=O [Cilazapril monohydrate (Inhibace)]	0.646	0.59
CC(=O)N(CC(O)CO)c1c(I)c(C(=O)NCC(O)CO)c(I)c(C(=O)NCC(O)CO)c1I (centres undefined)	0.415	0.849
CN1C(CCl)Nc2cc(Cl)c(S(N)(=O)=O)cc2S1(=O)=O (centres undefined) [Methyclothiazide]	0.383	0.579
COc1nc(N)nc2c1ncn2[C@@H]1O[C@H](CO)[C@@H](O)[C@@H]1O [Nelarabine (Arranon)]	0.298	0.855
COc1ccc(-c2ccc3cc(C(=O)O)ccc3c2)cc1C12CC3CC(CC(C3)C1)C2	0.582	0.97
OC(CCN1CCCC1)(c1ccccc1)C1CCCCC1 (centres undefined)	0.159	1.7
C[N+]1(C)[C@@H]2CC[C@H]1C[C@@H](OC(=O)C(O)c1ccccc1)C2 (some centres undefined)	0.29	0.71
CC[C@H]1OC(=O)[C@H](C)[C@@H](O[C@H]2C[C@@](C)(OC)[C@@H](O)[C@H](C)O2)[C@H](C)[C@@H](O[C@@H]2O[C@H](C)C[C@H](N(C)C)[C@H]2O)[C@](C)(OC)C[C@@H](C)C(=O)[C@H](C)[C@@H](O)[C@]1(C)O [Clarithromycin (Biaxin, Klacid)]	0.181	0.788
COc1cc2nc(N3CCN(C(=O)C4COc5ccccc5O4)CC3)nc(N)c2cc1OC (centres undefined) [Doxazosin mesylate]	0.0162	1.12
